Data on twelve compounds can be found in PubChem BioAssay (NCATS).

The nature of experiment [1]: Immunotoxin (HA22) sensitization/mitigation study. Vehicle arm (PBS) (AID 1159510).
Experiment [2] is described as follows: Immunotoxin (SS1P) sensitization/mitigation study. Vehicle arm (DMEM) (AID 1159513).

Active and inactive are the calls of the source. How the calls were made is not given here.
Potency means the concentration at half of the fitted maximal effect.

Regarding `CN(C)C(=O)c1ccc(S(=O)(=O)c2ccc(NC(=O)[C@@](C)(O)C(F)(F)F)c(Cl)c2)cc1`, the Potency in experiment [1] is 1.66 µM (active). Further, the Potency entry in experiment [2] was “inactive”.

With `NC(=O)Nc1cc(-c2cccc(F)c2)sc1C(=O)N[C@H]1CCCNC1`, the Potency in experiment [1] was 0.105 µM (active); in experiment [2], 0.59 µM (active).

In the case of `N#Cc1ccc(NC(=O)Nc2ccccc2Br)c2n[nH]nc12`, the Potency in experiment [1] was 26.4 µM (active). In experiment [2], the Potency result is “inactive”.

For `CCCCCCCCCCCCCCCCCCOP(=O)([O-])OC1CC[N+](C)(C)CC1`, the Potency result in experiment [1] and in experiment [2] was “inactive” throughout.

As for `CCNC(=O)c1noc(-c2cc(C(C)C)c(O)cc2O)c1-c1ccc(CN2CCOCC2)cc1`, the Potency in experiment [1] is 0.0015 µM (active); in experiment [2], 0.0021 µM (active).

Turning to `C=CC(=O)Nc1cccc(Oc2nc(Nc3ccc(N4CCN(C)CC4)cc3OC)ncc2Cl)c1`, the Potency is 16.6 µM (active) in experiment [1] and 23.5 µM (active) in experiment [2].

On to `Cc1cc(Nc2cc(N3CCN(C)CC3)nc(Sc3ccc(NC(=O)C4CC4)cc3)n2)n[nH]1`, for which the Potency in experiment [1] is 7.43 µM (active); in experiment [2], 18.7 µM (active).

Consider `O=C1C(Cl)=C(NCCN2CCOCC2)C(=O)c2ncccc21`, for which the Potency in experiment [1] is 2.35 µM (active); in experiment [2], 14.8 µM (active).

Consider `Cc1cc(C=c2sc3nc4ccccc4n3c2=O)c(C)n1-c1ccccc1`, for which the Potency is 18.7 µM (active) in experiment [1] and 9.35 µM (active) in experiment [2].

With `COc1cc(=C2C=c3ccccc3=N2)[nH]c1=Cc1[nH]c(C)cc1C`, the Potency in experiment [1] is 0.187 µM (active); in experiment [2] it was 6.62 µM (active).

For `CN(C)c1ccc(C2Nc3ccc4ccccc4c3C3=C2C(=O)CC(C)(C)C3)cc1Br` (centres undefined), the figures for the Potency in experiment [1] and in experiment [2] were 11.8 µM (active) and 18.7 µM (active), respectively.

`CC(=O)OCC(=O)[C@@]1(O)[C@H](C)C[C@H]2[C@@H]3C=C(C)C4=Cc5c(cnn5-c5ccccc5)C[C@]4(C)[C@@H]3[C@@H](O)C[C@@]21C`: the Potency is 1.32 µM (active) in experiment [1] and 26.4 µM (active) in experiment [2].
